Test results reported in PubChem BioAssay (NCI).
This is part of a sample that, as a whole, favours compounds with a hit. Of some 83,000 tested, about 20% had one in any assay.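 Interpretation: 100, growth as untreated; towards 0, rising growth inhibition; 0, no net growth; 0 to -100, cell death. Compounds scoring below 10 were considered active.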 A number with no mark means an inactive call. Activity calls are given as the source filed them.

What follows are compounds tested on SF-268 CNS (assay: NCI-60 one-dose screen, 48 h (100 = growth as untreated, 0 = no growth, -100 = all killed)). Details: 10 µM.
`Cc1c(O)cnc2nn(-c3ccccc3)c(=N)n12` showed a growth of 113%. For `CC[N+](C)(CC)CCO`, the growth was 112%. `CCOC(=O)C/C(C)=N\O` was tested, and the growth was 103%. In the case of `COc1cc(CCN=Cc2ccccc2O)c([N+](=O)[O-])cc1OC`, the growth was 100%. Work on `O=[N+]([O-])c1ccc(CO)cc1` yielded a growth of 107%. `O=C(Nc1ccccc1C(=O)NCC1CC1)c1cccs1` gave a growth of 113%. With `COc1cc(CN)ccc1O` the growth was 100%. `N#CC(=Nc1cccc(F)c1)C1=C(O)c2ccccc2C1=O` was tested, and the growth was 96.5%. For `CC(=O)OCC1OC(OC2=C(CC=C(C)C)C(=O)c3ccccc3C2=O)C(OC(C)=O)C(OC(C)=O)C1OC(C)=O` (centres undefined), the growth was 22.7%. With `O=[N+]([O-])c1ccccc1S(=O)c1ccccc1[N+](=O)[O-]` the growth was 88.1%. For `CC(=O)OCC1CCCO1` (centres undefined), the growth was 107%. `CC(C(=O)O)(C1CCCCC1)C1(O)CCCCC1` (centres undefined) showed a growth of 99.2%. Compound `COc1cc(/C=C/C(=O)c2ccccc2)cc(OC)c1OC` has a growth of 57.9%. `O=C1OC(c2ccc(F)cc2)CC1CN1CCOCC1` (centres undefined) showed a growth of 104%. In the case of `OC1OC(COC(c2ccccc2)(c2ccccc2)c2ccccc2)C(O)C(O)C1O` (centres undefined), the growth was 97.7%. `O=C(NCCNC(=O)c1ccc(Cl)cc1Cl)c1ccc(Cl)cc1Cl` showed a growth of 99.1%. Work on `CC(C)(N)COS(=O)(=O)O` yielded a growth of 92.7%. Work on `C=CCCCCCCCCCOC(C)=O` yielded a growth of 96.9%. `O=C(NCc1ccco1)Nc1c(Cl)cc(Cl)cc1Cl` showed a growth of 104%. For `CCOC(=O)C1=C(Nc2ccc(Br)cc2)C(=O)N(CC)C1`, the growth was 96.8%. For `CN(C)c1ccc(C(c2ccc(O)cc2)c2ccc(N(C)C)cc2)cc1`, the growth was 92.1%. In the case of `S=C1NCc2cncnc2N1`, the growth was 107%. `C/C(=N\NC(=O)c1ccccc1N)c1ccccc1O` gave a growth of 39.3%. `CC(C)(C)n1nc(C2CC2)c(Br)c1NC(=O)c1ccccc1F` gave a growth of 112%. `O=C(O)CCC(NC(=O)OCc1ccccc1)C(=O)O` (centres undefined) gave a growth of 100%. Work on `Nc1ccccc1SC(CC(=O)c1ccccc1)c1c(Cl)cccc1Cl` (centres undefined) yielded a growth of 56%. `O=C(O)CSCSCC(=O)O` was tested, and the growth was 110%. Work on `NC(CSC(c1ccccc1)(c1ccccc1)c1ccccc1)C(=O)O` (centres undefined) yielded a growth of 43.3%. Compound `CCCCC1C(=O)N(c2ccccc2)N(c2ccccc2)C1=O` has a growth of 107%. Work on `CCCC[P+](c1ccccc1)(c1ccccc1)c1ccccc1` yielded a growth of 67.2%. `CC(CN1CCCCC1)NC(=O)c1scnc1-c1ccccc1` (centres undefined) gave a growth of 115%. `COc1ccc(C(=O)C(Br)C(Br)C(=O)O)cc1` (centres undefined) was tested, and the growth was 108%. With `CCOC(=O)c1coc(C(=O)OCC)c1C(=O)OCC` the growth was 105%. In the case of `O=C(OCC(O)C1OC(c2ccccc2)OC(COC(=O)c2ccccc2)C1O)c1ccccc1` (centres undefined), the growth was 110%. `COc1ccc(/C(C#N)=C2C=C/C(=N/O)c3ccccc3\2)cc1` showed a growth of 18.6%. With `Nc1ccc(N)c([N+](=O)[O-])c1` the growth was 99.9%. Work on `Cc1ccccc1C1N=C2Oc3ccccc3C=C2C(=O)N1` (centres undefined) yielded a growth of 53.7%. `O=C(Nc1ccccc1)OCCc1ccccc1` gave a growth of 111%. In the case of `Cc1cc(/C=C/c2ccc3cc(N(C)C)ccc3[n+]2C)c(C)n1-c1ccccc1`, the growth was -1.17% (active).

These compounds were tested on SF-295 CNS in the same assay as above. Details: 10 µM.
`Cc1c(O)cnc2nn(-c3ccccc3)c(=N)n12` was tested, and the growth was 99.1%. With `CC[N+](C)(CC)CCO` the growth was 99.5%. `CCOC(=O)C/C(C)=N\O` showed a growth of 91.6%. `COc1cc(CCN=Cc2ccccc2O)c([N+](=O)[O-])cc1OC` showed a growth of 87.4%. `O=[N+]([O-])c1ccc(CO)cc1` showed a growth of 94.4%. `O=C(Nc1ccccc1C(=O)NCC1CC1)c1cccs1` was tested, and the growth was 86.5%. `N#CC(=Nc1cccc(F)c1)C1=C(O)c2ccccc2C1=O` was tested, and the growth was 82%. `CC(=O)OCC1OC(OC2=C(CC=C(C)C)C(=O)c3ccccc3C2=O)C(OC(C)=O)C(OC(C)=O)C1OC(C)=O` (centres undefined) was tested, and the growth was 63.4%. `O=[N+]([O-])c1ccccc1S(=O)c1ccccc1[N+](=O)[O-]` showed a growth of 79%. Compound `CC(=O)OCC1CCCO1` (centres undefined) has a growth of 101%. With `CC(C(=O)O)(C1CCCCC1)C1(O)CCCCC1` (centres undefined) the growth was 82.9%. In the case of `COc1cc(/C=C/C(=O)c2ccccc2)cc(OC)c1OC`, the growth was -24.7% (active). In the case of `O=C1OC(c2ccc(F)cc2)CC1CN1CCOCC1` (centres undefined), the growth was 89.9%. With `OC1OC(COC(c2ccccc2)(c2ccccc2)c2ccccc2)C(O)C(O)C1O` (centres undefined) the growth was 96.8%. Work on `O=C(NCCNC(=O)c1ccc(Cl)cc1Cl)c1ccc(Cl)cc1Cl` yielded a growth of 82.7%. `CC(C)(N)COS(=O)(=O)O` was tested, and the growth was 101%. `C=CCCCCCCCCCOC(C)=O` showed a growth of 105%. With `O=C(NCc1ccco1)Nc1c(Cl)cc(Cl)cc1Cl` the growth was 93.5%. `CCOC(=O)C1=C(Nc2ccc(Br)cc2)C(=O)N(CC)C1` showed a growth of 87%. `CN(C)c1ccc(C(c2ccc(O)cc2)c2ccc(N(C)C)cc2)cc1` gave a growth of 103%. `S=C1NCc2cncnc2N1` showed a growth of 94.2%. `C/C(=N\NC(=O)c1ccccc1N)c1ccccc1O` was tested, and the growth was 12.8%. `CC(C)(C)n1nc(C2CC2)c(Br)c1NC(=O)c1ccccc1F` was tested, and the growth was 94.9%. `O=C(O)CCC(NC(=O)OCc1ccccc1)C(=O)O` (centres undefined) gave a growth of 102%. With `Nc1ccccc1SC(CC(=O)c1ccccc1)c1c(Cl)cccc1Cl` (centres undefined) the growth was 94.2%. `O=C(O)CSCSCC(=O)O` gave a growth of 96.6%. For `CCCCC1C(=O)N(c2ccccc2)N(c2ccccc2)C1=O`, the growth was 110%. `CC(CN1CCCCC1)NC(=O)c1scnc1-c1ccccc1` (centres undefined) gave a growth of 79%. `COc1ccc(C(=O)C(Br)C(Br)C(=O)O)cc1` (centres undefined) showed a growth of 108%. In the case of `CCOC(=O)c1coc(C(=O)OCC)c1C(=O)OCC`, the growth was 102%. Compound `O=C(OCC(O)C1OC(c2ccccc2)OC(COC(=O)c2ccccc2)C1O)c1ccccc1` (centres undefined) has a growth of 77.3%. For `COc1ccc(/C(C#N)=C2C=C/C(=N/O)c3ccccc3\2)cc1`, the growth was -38.6% (active). Compound `Nc1ccc(N)c([N+](=O)[O-])c1` has a growth of 108%. In the case of `O=C(Nc1ccccc1)OCCc1ccccc1`, the growth was 80.9%. `Cc1cc(/C=C/c2ccc3cc(N(C)C)ccc3[n+]2C)c(C)n1-c1ccccc1` was tested, and the growth was -33.6% (active).
